# Reference: PubChem BioAssay (NCATS)
# A number with no mark means an inactive call. Calls follow the shape of the dose curve; as a rule, active = well fitted inhibition curve with a large enough effect; inconclusive = small, poorly fitted or top-dose-only effect; inactive = no such curve, though single readings can be large or run the other way.
# Experiment: qHTS assay for measurement of the activity of small molecule inhibitors on Zika virus induced Caspase-3 activity in human astrocytoma cells (AID 1224859)
# Details: SNB-19 ZIKV-induced caspase-3/7, luminescence, 6 h; series mostly up to 45.7 µM; activity change, negative = inhibition: at the top concentration
# Text: National Center for Advancing Translational Sciences [NCATS]
# Johns Hopkins University School of Medicine
# Increase in the Caspase-3 activity indicates an activation of apoptosis cell death pathway caused by Zika virus infection in certain types of neuronal cells including human neural progenitor cells (hNPCs), astrocytes, and astrocytoma cell line (SNB-19). This cell-based caspase-3 activity assay measures the increased caspase-3 activity in the astrocytoma cell line (SNB-19) after a 6-hour Zika virus infection with a luminescence readout. A decrease in the luminescence signal in this assay by small molecule treatment indicates an inhibitory effect of that small molecule on the Zika virus induced caspase-3 activity that may correlate with its effect on reduction of Zika virus caused cell death.
# The medium for SNB-19 cells is composed of RPMI 1640 (ATCC, Cat.# 30-2001), 10% fetal bovine serum (FBS) (GE healthcare Life Sciences, Cat.# SH30071.03), and 1% Pen/Strep (Gibco, Cat.# 15140-122). A Caspase-Glo 3/7 assay kit (catalog number G8092; Promega, Madison, WI) was used to detect caspase-3 activity induced by Zika virus infection in human cells. The reagent mixture was reconstituted as described in the protocol from the manufacturer. Polystyrene tissue culture treated and PDL coated white plates were obtained from Greiner Bio-One (Monroe, NC). Cells were seeded in 384- or 1536-well assay plates and cultured at 37 C with 5% CO2 for 16 to 20 hours. The typical cell seeding density in the 1536-well plate assay is 250 cells/well in 3ul medium for SNB-19 cells in tissue culture treated plates. Compounds were added to cells and incubated for one hour before addition of ZIKV solution to cells (2 FFU/cell). After incubation at 37 C with 5% CO2 for 6 hours, the reagent mixture of Caspase-Glo 3/7 assay kit was added to each well, followed by incubation at room temperature for 30 minutes. The luminescence intensity of the assay plates was measured using a ViewLux plate reader (PerkinElmer). Data were normalized by using the cell-containing wells without ZIKV as a negative control (0% induction of caspase 3/7 activity) and wells containing ZIKV infected cells (Caspase-3 activity induced) as a positive control (100% induction of caspase 3 activity). The percentage inhibitions of the increased Caspase-3 activity by small molecule inhibitors were then calculated.
row,SMILES,"activity change, negative = inhibition"
1,N#C/C(=C\c1ccc(O)c(O)c1)C(=O)NCc1ccccc1,0.744%
2,CCOC(=O)C1=C(C)NC(C)=C(C(=O)OCC)C1c1c(F)c(F)c(F)c(F)c1F,166%
3,O=C(O)Cc1ccc2c(c1)C(=O)c1ccccc1CO2,-10.8%
4,N#C/C(=C\c1ccc(-c2cc(Cl)ccc2Cl)o1)C(=O)Nc1cccc2ncccc12,0.117%
5,CCN(CC)c1ncnc2c1ncn2[C@@H]1O[C@H](COP(=O)(O)OP(=O)(O)C(Br)(Br)P(=O)(O)O)[C@@H](O)[C@H]1O,-3.45%
6,Oc1ccc(C2CNCc3sccc32)cc1O (stereo not given),-4.27%
7,CNCC[C@H](Oc1ccc(C(F)(F)F)cc1)c1ccccc1,1.17%
8,N#C/C(=C\c1c[nH]c2ccccc12)C(=O)c1ccc(O)c(O)c1,-1.55%
9,NC(=O)C1=CN(C2OC(COP(=O)(O)OP(=O)(O)OC[C@H]3O[C@@H](n4cnc5c(N)ncnc54)[C@H](OP(=O)(O)O)[C@@H]3O)C(O)C2O)C=CC1 (stereo not given in full),7.89%
10,C=CC(=O)c1ccc(CCCCCC)cc1,8.69%
11,C[N+]1(C)[C@@H]2CC(OC(=O)[C@H](CO)c3ccccc3)C[C@H]1[C@@H]1O[C@@H]12 (stereo not given in full),12.9%
12,CCCCC1C(=O)N(c2ccccc2)N(c2ccc(O)cc2)C1=O (stereo not given),23%
13,NCCO,-11.3% [at 92.8 µM]
14,OC[C@H]1O[C@@H](n2cnc3c(NC4CCCCC4)ncnc32)[C@H](O)[C@@H]1O,-18.6%
15,N=C1N=C(N)c2cc3ccccc3cc21,106% [at 92.8 µM]
16,NCCNC(=O)c1ncsc1-c1cccc(F)c1,1.89%
17,CN(C)CCCO[C@@H]1[C@H]2OC(C)(C)O[C@H]2O[C@@H]1[C@H](O)CO,-7.02%
18,CCOc1ccc2nc(S(N)(=O)=O)sc2c1,-12.5%
19,O=C(O)c1cc(O)c(O)c(O)c1,-6.58%
20,Nc1c(CC(=O)O)cccc1C(=O)c1ccc(Br)cc1,-29.4%

row,SMILES,"activity change, negative = inhibition"
1,Clc1ccc(N2CCN(Cc3cc4ccccn4n3)CC2)cc1,5.61%
2,COc1ccccc1CNCCCCCCNCCCCCCCCNCCCCCCNCc1ccccc1OC,0.726%
3,CCCCCCCCCCCCCCCC(=O)OC(CC(=O)O)C[N+](C)(C)C (stereo not given),-0.56%
4,COC(=O)C1=C(C)NC(C)=C(C(=O)OCC(C)=O)C1c1ccccc1[N+](=O)[O-] (stereo not given),-2.67%
5,O=C(O)CNC(=O)C(CS)Cc1ccccc1 (stereo not given),12.5%
6,CN1CCC[C@H]1c1cccnc1,7.83%
7,Nc1nc(Nc2ccccc2)nc2c1ncn2[C@@H]1O[C@H](CO)[C@@H](O)[C@H]1O,5.65%
8,Fc1cccc(/C=N/N=C/c2cccc(F)c2)c1,5.1%
9,O=c1[nH]c2cc([N+](=O)[O-])c([N+](=O)[O-])cc2[nH]c1=O,5.31%
10,CCNC(=O)[C@H]1O[C@@H](n2cnc3c(N)nc(NCCc4ccc(CCC(=O)O)cc4)nc32)[C@H](O)[C@@H]1O,-11%
11,O=C(c1cc(O)c(O)c([N+](=O)[O-])c1)c1ccccc1F,-11.5%
12,CN(C)CCC(c1ccc(Cl)cc1)c1ccccn1 (stereo not given),4.44%
13,COC(=O)C1=C(C)NC(C)=C(C(=O)OCC(C)C)C1c1ccccc1[N+](=O)[O-] (stereo not given),-10.4%
14,COC(=O)c1nc(Cl)c(Cl)nc1N,64.7%
15,NC(=S)NCCC[C@H](N)C(=O)O,9.94%
16,COc1cc2c(CCNC(C)=O)c[nH]c2cc1Cl,5.05%
17,O=Cc1ccc(O)c(O)c1O,-6.15%
18,N.N.O=C(O)C1(C(=O)O)CCC1.[Pt],5.11%
19,COC1=C(OC)C(=O)c2ccccc2C1=O,0.793%
20,C[N+](C)(C)CC(=O)[O-],-5.18%
